SENP8 block-1: SENP8 (human) protease inhibition; recombinant SENP8, Nedd8 substrate fluorescence; inhibition, % at 20 µM; 0.64% of 360,000 active; AID 602440; in the data active means inhibition mostly above about 40%, no sharp cut-off; inactive means mostly below about 27%
Target sequence (Q96LD8 whole entry, looked up): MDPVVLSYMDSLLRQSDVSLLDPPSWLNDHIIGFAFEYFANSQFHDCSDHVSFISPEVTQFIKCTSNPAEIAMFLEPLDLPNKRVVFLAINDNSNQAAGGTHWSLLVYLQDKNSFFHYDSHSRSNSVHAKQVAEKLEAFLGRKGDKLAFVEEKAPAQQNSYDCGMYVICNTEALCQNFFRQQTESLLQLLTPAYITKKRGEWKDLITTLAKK
HSP90 inh: HSP90 refolding inhibition in rabbit reticulocyte lysate; luciferase refolding luminescence, 3 h; inhibition, % at 5.6 µM; 0.91% of 290,000 active;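 active means inhibition above the screen-wide mean plus 3 SD, computed separately per campaign, cut at about 16% in these data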;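 further: 0% = DMSO wells and 100% = 60 µM geldanamycin wells; inhibitors lower the luminescence because luciferase stays unfolded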
SENP8 block-2: blocks the human protease SENP8; Q96LD8; purified SENP8, Z-RLRGG-aminoluciferin cleavage, luminescence; inhibition, % at 10 µM; 1.2% of 330,000 active; in the data active means inhibition above about 50%
SENP7 inh: SENP7 protease inhibition | inhibition, % at 5 µM | 1.5% of 330,000 active | recombinant SENP7, Z-RLRGG-aminoluciferin luminescence, 40 min | Q9BQF6 | AID 434973;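 active means inhibition above about 50% at the single test dose, limit read from the data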;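 further: plate controls were DMSO with enzyme for no effect and no enzyme buffer wells for full effect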
SENP6 block: blocks the human protease SENP6; Q9GZR1; Recombinant SENP6 catalytic domain, aminoluciferin luminescence; inhibition, % at 10 µM; 1.8% of 330,000 active; AID 2599;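 active means inhibition above about 50% at the single tested dose, limit read from the data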;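 further: plate controls were DMSO wells with enzyme for no effect and DMSO wells lacking enzyme for full effect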
Platelet DG rel: modulates dense granule release in human platelets. AID 1663. human platelet-rich plasma, SFLLRN dense granule ATP release, luminescence. 0.22% of 300,000 active. inhibition, %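 (compounds screened at 7.5 µM in platelet-rich plasma)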;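 active means mean replicate score, as percent of positive control, at or above 50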
SENP8 confirm: confirmation of human SENP8 protease inhibitors; 40% of 6,200 active; Recombinant SENP8, Z-RLRGG-aminoluciferin luminescence, 60 min; inhibition, % at 12.5 µM; AID 488912; shares compounds with SENP7 inh;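 active means mean inhibition across replicates above about 50%, limit read from the data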
SENP6 confirm: human SENP6 inhibition, confirmed | recombinant SENP6, Z-RLRGG-aminoluciferin luminescence | inhibition, % at 12.5 µM | 58% of 6,200 active | shares compounds with SENP7 inh | AID 488915
SENP7 confirm: human SENP7 inhibition, confirmed; recombinant SENP7, Z-RLRGG-aminoluciferin luminescence, 40 min; inhibition, % at 12.5 µM; shares compounds with SENP7 inh; 69% of 6,200 active; AID 488917
Casp3 SENP sel: selectivity test for SENP inhibitors: human caspase-3 inhibition; shares compounds with SENP7 inh; purified caspase-3, Z-DEVD-aminoluciferin luminescence, 60 min; inhibition, % at 12.5 µM; 60% of 6,200 active;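 active means mean inhibition above about 50%, limit read from the data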;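 further: plate controls were enzyme with DMSO for no effect and wells without caspase-3 for full effect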
Target sequence (P42574 28-227 limits assumed): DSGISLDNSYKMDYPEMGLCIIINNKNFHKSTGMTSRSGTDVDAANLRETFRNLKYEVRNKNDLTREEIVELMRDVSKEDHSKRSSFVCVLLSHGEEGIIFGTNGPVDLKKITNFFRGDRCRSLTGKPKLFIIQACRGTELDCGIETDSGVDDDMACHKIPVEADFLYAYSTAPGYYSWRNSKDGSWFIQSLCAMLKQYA
SENP luc ctr: counter-screen for SENP inhibitors: luminescence interference; shares compounds with SENP7 inh; Pre-incubated SENP8/Z-RLRGG-aminoluciferin, luciferase luminescence interference; inhibition, % at 12.5 µM; 39% of 6,200 active; AID 488919;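 active means mean inhibition above about 50% when retested at one dose, limit read from the data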;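 further: plate controls were DMSO wells with completed reaction for no effect and substrate without enzyme for full effect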
An asterisk follows results filed as active; / = no result shown. Only some compounds are listed: those with a hit (about 2.8% of all), similar ones and a draw of the others.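 How the source made its calls, unless noted: active means mean inhibition above about 50% in the one-dose retest (limit read from the data); inactive means the rest.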

SMILES	SENP8 block-1	HSP90 inh	SENP8 block-2	SENP7 inh	SENP6 block	Platelet DG rel	SENP8 confirm	SENP6 confirm	SENP7 confirm	Casp3 SENP sel	SENP luc ctr
O=C(NC(=O)c1ccccc1O)c1ccc(C(F)(F)F)cc1	30	0	71*	78*	76*	1	76*	75*	84*	84*	8
O=C(Nc1nnc([C@H]2C[C@H](O)[C@@H](CO)O2)s1)c1ccc(Oc2ccccc2)cc1	-20	/	/	/	/	/	/	/	/	/	/
O=C(NCCNC(=O)c1ccccc1)c1ccccc1	15	3	1	0	-9	0	/	/	/	/	/
CCOCCCNC1=C(Cl)C(=O)c2ccccc2C1=O	47*	6	47	54*	75*	3	5	33	2	5	4
O=C(Nc1ccc(C2SCCS2)cc1)c1ccccc1	-9	-4	53*	92*	50	5	2	2	28	23	7
O=C(COc1ccc(Cl)cc1Cl)OCn1nnc2ccccc2c1=O	17	-1	-7	-5	-12	4	/	/	/	/	/
COC(=O)c1cc(C(=O)N2CCN(C(=O)c3ccco3)CC2)cc([N+](=O)[O-])c1	-1	0	-4	-4	-5	-15	/	/	/	/	/
CCCCn1nnnc1C(c1ccccc1)N1CCN(c2ccc(C)cc2)CC1 (stereo not given)	6	/	/	/	/	/	/	/	/	/	/
O=C(O)c1ccc(N2Cc3ccccc3C2)cc1O	-3	4	65*	-2	70*	-2	4	71*	89*	90*	75*
COc1cc2c(C#N)c(N3CCc4ccccc4C3)nc(N)c2c(N)n1	-265	5	80*	38	83*	2	8	30	19	5	3
COc1ccc(CNC(=O)c2c(C)oc3c2C(=O)c2ccccc2C3=O)cc1	64*	3	34	38	66*	10	33	61*	21	70*	6
CSc1nc(N)n2nc(-c3ccc(Cl)cc3)cc2n1	3	-2	89*	98*	94*	67*	-4	14	9	31	-6
O=C1C(c2cc(=O)c3ccccc3[nH]2)=C(O)c2ccccc21	23	1	97*	100*	98*	10	94*	99*	103*	96*	95*
Cc1[nH]n(-c2cccc([N+](=O)[O-])c2)c(=O)c1-c1ccccc1	16	-1	-6	3	-5	0	/	/	/	/	/
CC(=O)c1ccc(NC(=O)CSc2nnc(NC(=O)c3ccco3)s2)cc1	-23	-4	55*	47	55*	8	9	10	15	13	7
CC1=CC(=O)c2ccccc2C1=O	-251	4	16	3	1	1	/	/	/	/	/
CC(C)Oc1ccc(C(=O)NCC(=O)N2CCN(S(=O)(=O)/C=C/c3ccccc3)CC2)cc1	14	/	5	-7	1	/	/	/	/	/	/
O=C(CCCC(=O)c1ccccc1)NCCc1ccccc1	27	-3	3	1	5	/	/	/	/	/	/
CCc1nnc(N/N=C/c2c(F)cccc2Cl)n1N	17	-1	-8	-4	-5	3	/	/	/	/	/
Cc1cccc(-c2cc3c(nn2)-c2ccccc2C3=O)c1	32	4	95*	100*	90*	2	32	74*	88*	83*	34
CCOC(=O)N1CCN(C(=O)COc2ccc(S(=O)(=O)Nc3ccc(OCC)cc3)cc2)CC1	5	-2	-5	8	8	-5	/	/	/	/	/
COc1cc([N+](=O)[O-])ccc1N=Nc1c(N)[nH]n(-c2ccccc2)c1=O	25	4	17	12	6	1	/	/	/	/	/
O=C(O)c1ccc(-c2noc(-c3ccccc3C(F)(F)F)n2)cc1	18	/	67*	4	82*	-2	5	29	43	38	46

Assay outcomes as filed in PubChem.
